HEK293 viab – reduces viability of HEK-293 SNCA reporter cells; AID 1671193; Potency, µM (doses to about 57.1 µM), inactives show top-dose activity change, negative = cytotoxicity, hits mostly cytotoxic; actives 0.12% (n = 150,000); HEK-293-SNCA-luc viability, GF-AFC fluorescence, 24 h;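 note: potency is the fitted concentration of half-maximal effect; 0% = DMSO-treated cells and -100% = medium-only wells without cells; nearly all actives have a fitted effect of over 30% in size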
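Cytotoxicity counterscreen: after 24 h compound treatment of genome-edited SNCA-luciferase HEK-293 cells, live-cell protease substrate GF-AFC read by fluorescence after 30 min; activity scaled between DMSO (0%) and medium-only (-100%), curves Hill-fitted.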
Luciferase inh – blocks purified firefly luciferase enzyme activity; P08659; purified P. pyralis luciferase, luminescence, biochemical; Potency, µM (doses to about 115 µM), actives largely listed as inhibitors; actives 2.5% (n = 76,000); AID 1347043; note: potency is the fitted concentration of half-maximal effect; nearly all actives have a fitted effect of over 65% in size
Target sequence (P08659 whole entry, looked up): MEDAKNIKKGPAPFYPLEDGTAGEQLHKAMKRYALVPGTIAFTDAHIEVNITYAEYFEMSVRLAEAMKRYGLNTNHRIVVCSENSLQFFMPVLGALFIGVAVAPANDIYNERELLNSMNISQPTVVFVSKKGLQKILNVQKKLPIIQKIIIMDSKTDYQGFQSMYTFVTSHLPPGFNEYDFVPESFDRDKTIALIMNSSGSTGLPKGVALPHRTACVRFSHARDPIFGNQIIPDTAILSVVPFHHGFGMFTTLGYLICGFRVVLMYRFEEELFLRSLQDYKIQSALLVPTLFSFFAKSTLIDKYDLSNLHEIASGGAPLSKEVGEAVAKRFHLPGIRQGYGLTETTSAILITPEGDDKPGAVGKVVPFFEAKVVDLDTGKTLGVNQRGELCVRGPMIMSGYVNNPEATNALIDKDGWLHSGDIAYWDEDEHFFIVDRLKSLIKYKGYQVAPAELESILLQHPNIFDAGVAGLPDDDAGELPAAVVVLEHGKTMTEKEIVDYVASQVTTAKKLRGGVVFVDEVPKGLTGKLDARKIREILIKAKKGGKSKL
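Luminescence read by CCD imager after adding enzyme (10nM final) to wells holding compound, titrated in qHTS. Substrates 10uM each D-luciferin and ATP; buffer 50mM Tris acetate pH 7.5, 10mM Mg acetate, Tween-20, BSA.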
SNCA expr inhib – inhibitors of alpha-synuclein (SNCA) gene expression. HEK-293 SNCA-luciferase knock-in, luminescence, 24 h. Potency, µM (highest dose often 57.2 µM), for the others: at the highest dose activity change, negative = inhibition, usual class: inhibitors. actives 0.17% (n = 140,000). AID 1671194;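 note: potency is the fitted concentration of half-maximal effect; plate controls were DMSO cells for no effect and cell-free wells for full effect; nearly all actives have a fitted effect of over 45% in size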
IP6K1 inh – IP6K1 kinase inhibition; Q92551; IP6K1 kinase, ADP-Glo luminescence, 2 h; stronger effect = lower value; activity change, % (series mostly up to about 58 µM); actives 0.81% (n = 140,000); AID 1645851; in the data active = activity change below about -25%
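ADP-Glo luminescence measures ADP made by human IP6K1 during a 2 h RT reaction with ATP/IP6 (mix at 1.3 mM/130 uM); top library doses 57.5 and 19.1 uM final.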
NIH3T3 tox – NIH 3T3 cell cytotoxicity; Potency, µM (doses to about 96.7 µM), without a hit: top-dose activity change, negative = cytotoxicity, usual class: inhibitors; NIH 3T3 viability, CellTiter-Glo ATP luminescence, 48-72 h; actives 4.3% (n = 94,000); note: potency is the fitted concentration of half-maximal effect; nearly all actives have a fitted effect of over 55% in size
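ATP-dependent luminescence (CellTiter-Glo) served as the viability signal for NIH 3T3 cells treated with compound for 48 or 72 hr at 37 °C.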
HEK293 tox – kills HEK 293 cells; HEK 293 viability, ATP luminescence (CellTiter-Glo), 48-72 h; Potency, µM (top dose mostly 115 µM), for inactives: at the highest dose activity change, negative = cytotoxicity, hits mostly inhibitors; actives 6.6% (n = 94,000); AID 1345083; note: potency is the fitted concentration of half-maximal effect; nearly all actives have a fitted effect of over 60% in size
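Luminescence from cellular ATP, measured with CellTiter-Glo, indicates HEK 293 viability. Cells plated at 250 cells/well are treated with compound for 48 or 72 hr at 37 degree Celsius before reagent addition.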
* = called active by the depositor; [ ] = remark or other dose. Shown are actives, neighbours in structure and some others; about 7.3% of the full set was active somewhere. Unless noted, calls come from the whole dose curve; as a rule, active = well fitted curve in the direction sought with a large enough effect; inconclusive = small, poorly fitted or top-dose-only effect, or another doubt; inactive = no such curve, though single readings can be large; an effect the other way counts as inactive or inconclusive. Unless noted, % is set by controls: 0 for no effect and ±100 for the full control effect.

How did CN(C)c1ccc(CN2CCC3(C2)C(=O)N(C)c2ccccc23)cc1 (centres undefined) do in these assays?
HEK293 viab: 2.4%[87.6 µM]; Luciferase inh: inactive; SNCA expr inhib: 16.4%[87.6 µM]; IP6K1 inh: -4.0; NIH3T3 tox: inconclusive; HEK293 tox: 79.4µM*

Results for CC(C)CNC(=O)C1CCCN1Cc1ccc(-c2cncnc2)cc1 (centres undefined) ?
HEK293 viab: inconclusive; SNCA expr inhib: inconclusive; IP6K1 inh: 0.1; NIH3T3 tox: -24.8%[138 µM]; HEK293 tox: -20.6%[172 µM]

What do the screens show for `O=C(NC1CCCC1)O[C@H]1COCCN(c2nc3ccccc3o2)C1`?
HEK293 viab: -11.2%[87.6 µM]; Luciferase inh: inactive; SNCA expr inhib: 3.4%[87.6 µM]; IP6K1 inh: 11.9; NIH3T3 tox: -10.8%[138 µM]; HEK293 tox: -0.6%[172 µM]

Results for Cn1ncc2c(C(=O)NCCCNC(=O)OC(C)(C)C)cc(-c3ccccc3F)nc21 ?
IP6K1 inh: 13.3; NIH3T3 tox: inconclusive; HEK293 tox: 44.7µM*

Results for CC(C)c1nc2c(c(-c3ccc(O)cc3)n1)CN(Cc1ccc(N(C)C)cc1)CC2 ?
HEK293 viab: 0.6%; Luciferase inh: inactive; SNCA expr inhib: -3.3%; IP6K1 inh: -1.6; NIH3T3 tox: -29.3%; HEK293 tox: 79.4µM*

What do the screens show for `CCOC(=O)C1=C(C)N=C2SC=C(CC(=O)Nc3ccc(OC)cc3)N2C1c1ccccc1F` (centres undefined)?
HEK293 viab: -6.6%; Luciferase inh: inactive; SNCA expr inhib: 10.4%; IP6K1 inh: 4.1; NIH3T3 tox: inconclusive; HEK293 tox: inconclusive

How did O=C(NC1CCCC1)c1cc2n(n1)CC(c1ccc3c(c1)OCO3)OC2 (centres undefined) do in these assays?
HEK293 viab: 5.7%; Luciferase inh: inactive; SNCA expr inhib: 4.1%; IP6K1 inh: 4.5; NIH3T3 tox: inconclusive; HEK293 tox: inconclusive

Results for C[C@H]1CCCN1C(=O)c1nnc(CNc2ccccc2Cl)n1-c1ccccc1 ?
HEK293 viab: inconclusive; Luciferase inh: inactive; SNCA expr inhib: -4.3%[87.6 µM]; IP6K1 inh: 4.1; NIH3T3 tox: 100µM*; HEK293 tox: inconclusive

What do the screens show for `COc1ccccc1C(CC(=O)NCCc1ccccc1)c1c[nH]c2ccccc12` (centres undefined)?
HEK293 viab: 3.1%; Luciferase inh: inconclusive; SNCA expr inhib: 67.5%; IP6K1 inh: 1.1; NIH3T3 tox: 39.8µM*; HEK293 tox: inconclusive

Results for COCC1CN(C(=O)c2ccc(Cc3c(C)noc3C)o2)CC12CCNCC2 (centres undefined) ?
HEK293 viab: -16.8%; Luciferase inh: inactive; SNCA expr inhib: 20.3%; IP6K1 inh: 4.3; NIH3T3 tox: -10.8%; HEK293 tox: -20.7%

How did Cc1ccc(C(=O)N2CCC3(CC2)C(=O)N(C)c2ccccc23)cc1C do in these assays?
HEK293 viab: -7.9%; Luciferase inh: inactive; SNCA expr inhib: 12.5%; IP6K1 inh: 5.1; NIH3T3 tox: 1.4%; HEK293 tox: inconclusive

How did O=C(c1cccc(OC2CN(C3CCN(Cc4ccccc4)CC3)C2)c1)N1CCOCC1 do in these assays?
HEK293 viab: 10.0%; Luciferase inh: inactive; SNCA expr inhib: -7.9%; IP6K1 inh: -12.0; NIH3T3 tox: -28.7%; HEK293 tox: -23.4%

What do the screens show for `COc1ccc(-c2ccnc(-c3nnc(C)n3CCN3CCOCC3)c2)cc1OC`?
HEK293 viab: 4.1%[87.6 µM]; Luciferase inh: inactive; SNCA expr inhib: 1.2%[87.6 µM]; IP6K1 inh: -14.4; NIH3T3 tox: 100µM*; HEK293 tox: -25.4%[172 µM]

Results for COc1ccc(-c2cn3cc(C(=O)NCc4cccc(C(F)(F)F)c4)nc3s2)cc1 ?
HEK293 viab: -5.0%; SNCA expr inhib: 35.8%; IP6K1 inh: 1.9; NIH3T3 tox: inconclusive; HEK293 tox: 35.5µM*

Results for COCCN1C[C@H]2COc3ccc(C)cc3[C@H]2N(C(=O)c2cccc(OC)c2)CCC1=O ?
IP6K1 inh: -8.3; NIH3T3 tox: -19.8%; HEK293 tox: inconclusive

What do the screens show for `O=C(C1CCCCC1)N1CC[C@](O)(c2ccccc2)[C@H](N2CCCC2)C1`?
HEK293 viab: -27.3%; Luciferase inh: inactive; SNCA expr inhib: 14.9%; IP6K1 inh: 21.5; NIH3T3 tox: inconclusive; HEK293 tox: inconclusive

How did O=C(c1ccc(F)c(Cl)c1)N1CCN(c2cc(C(F)(F)F)ncn2)CC1 do in these assays?
HEK293 viab: 16.4%; Luciferase inh: inactive; SNCA expr inhib: -7.0%; IP6K1 inh: -9.5; NIH3T3 tox: inconclusive; HEK293 tox: inconclusive

How did O=C(CN1C(=O)COc2ccc(C(=O)COc3ccccc3F)cc21)NC1CCCCC1 do in these assays?
HEK293 viab: -15.5%; Luciferase inh: inactive; SNCA expr inhib: -15.0%; IP6K1 inh: 3.9; NIH3T3 tox: -10.4%; HEK293 tox: -18.2%

How did Cc1nonc1CC(=O)N1CCC(O)(CN2CCOCC2)C(C)(C)C1 (centres undefined) do in these assays?
HEK293 viab: 3.8%; Luciferase inh: inactive; SNCA expr inhib: -6.7%; IP6K1 inh: -0.8; NIH3T3 tox: 4.9%; HEK293 tox: -2.6%

How did O=C(c1cc(Cl)ccc1F)N1CCCC(n2cc(-c3nc(-c4ccccc4)no3)nn2)C1 (centres undefined) do in these assays?
HEK293 viab: -29.2%; Luciferase inh: inconclusive; SNCA expr inhib: 22.5%; IP6K1 inh: 0.0; NIH3T3 tox: inconclusive; HEK293 tox: 31.6µM*

How did O=C(NCc1cccnc1)[C@@H]1C[C@@H](c2ccc(F)cc2)N(CCOc2ccccc2)C1 do in these assays?
HEK293 viab: -7.1%[87.6 µM]; Luciferase inh: inactive; SNCA expr inhib: -10.9%[87.6 µM]; IP6K1 inh: -2.5; NIH3T3 tox: inconclusive; HEK293 tox: inconclusive

What do the screens show for `COc1ccc(C(=O)N2C(C(=O)NC(C)C)COC23CCN(C(=O)c2ccc(F)cc2)CC3)cc1` (centres undefined)?
HEK293 viab: -1.0%; Luciferase inh: inactive; SNCA expr inhib: -1.4%; IP6K1 inh: 2.6; NIH3T3 tox: -8.0%; HEK293 tox: -26.3%

How did C=C(C)CN(C)C(=O)c1cc(CN2CCC(Cc3ccccc3)CC2)on1 do in these assays?
HEK293 viab: 0.0%; Luciferase inh: inactive; SNCA expr inhib: inconclusive; IP6K1 inh: 1.8; NIH3T3 tox: -28.5%; HEK293 tox: 89.1µM*

How did CCn1c2c(c(=O)n1-c1ccccc1)CCN(Cc1cncc(OC)c1)C2 do in these assays?
HEK293 viab: 3.5%[87.6 µM]; Luciferase inh: inactive; SNCA expr inhib: 12.7%[87.6 µM]; IP6K1 inh: 5.4; NIH3T3 tox: 100µM*; HEK293 tox: inactive

What do the screens show for `COc1ccc(-c2cc(C(=O)N3CCN(C)CC3)c3cnn(C)c3n2)cc1`?
HEK293 viab: 2.2%; SNCA expr inhib: -11.0%; IP6K1 inh: 0.8; NIH3T3 tox: -11.5%; HEK293 tox: 3.3%

Source: PubChem BioAssay
